Out of some 5,500 compounds screened, about 2,000 (36%) were called active. Another 18% or so got no clear call; they are omitted. No stated cut-off is given here; in the data, active means normalized growth mostly below about 0.91 (no sharp cut-off); inconclusive means no clear call, values can overlap the other calls; inactive means mostly above about 0.92. Some of the results follow.
Experiment: chemical genetic growth profiling, strain panel (AID 1159580);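 further: tested at 20 µM; growth read once vehicle control cultures reached saturation at 30 °C; 1 = growth at the plate median or of vehicle wells; lower values mean less growth of the strain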
Settings: S. cerevisiae deletion strains, growth OD
[1] = locus YAL040C, strain CLN3, active compounds read low
[2] = locus YCL061C, strain MRC1 (second series), active compounds read low
[3] = locus YDR363W, strain ESC2, active compounds read low
[4] = locus YER002W, strain NOP16, active compounds read low
[5] = locus YNL175C, strain NOP13, active compounds read low
[6] = locus YNL197C, strain WHI3, active compounds read low
[7] = locus YNL224C, strain SQS1, active compounds read low
[8] = locus YOR083W, strain WHI5 (second series), active compounds read low

Measured: normalized growth

O=[N+]([O-])c1cccc2cn[nH]c12
inactive: locus YAL021C, strain ccr4, active compounds read low 1.01 | locus YAL026C, strain drs2, active compounds read low 1 | locus YAL030W, strain snc1, active compounds read low 1 | [1] 0.985 | locus YBL061C, strain skt5, active compounds read low 0.996 | locus YBR009C, strain hhf1, active compounds read low 1 | locus YBR023C, strain chs3, active compounds read low 0.991 | locus YBR171W, strain sec66, active compounds read low 0.981 | locus YBR231C, strain swc5, active compounds read low 0.982 | locus YBR279W, strain paf1, active compounds read low 1 | locus YCL011C, strain gbp2, active compounds read low 0.983 | locus YCL016C, strain dcc1, active compounds read low 0.989 | [2] 1 | locus YCL061C, strain MRC1, active compounds read low 0.997 | locus YCL069W, strain vba3, active compounds read low 0.986 | locus YCR088W, strain abp1, active compounds read low 0.98 | locus YDL005C, strain med2, active compounds read low 0.997 | locus YDL040C, strain nat1, active compounds read low 1 | locus YDR001C, strain nth1, active compounds read low 0.99 | locus YDR069C, strain doa4, active compounds read low 0.982 | locus YDR137W, strain rgp1, active compounds read low 0.996 | locus YDR159W, strain sac3, active compounds read low 0.991 | locus YDR195W, strain ref2 1.02 | locus YDR297W, strain sur2, active compounds read low 0.988 | locus YDR334W, strain swr1, active compounds read low 0.997 | locus YDR335W, strain msn5, active compounds read low 0.986 | [3] 1.01 | locus YDR392W, strain spt3, active compounds read low 1.02 | locus YEL003W, strain gim4, active compounds read low 1 | locus YEL037C, strain rad23, active compounds read low 1 | locus YEL061C, strain CIN8 (second series), active compounds read low 0.979 | [4] 0.987 | locus YER015W, strain faa2, active compounds read low 0.994 | locus YER016W, strain bim1, active compounds read low 1 | locus YER111C, strain swi4, active compounds read low 0.989 | locus YER155C, strain BEM2 (second series), active compounds read low 1.01 | locus YFR010W, strain ubp6, active compounds read low 0.988 | locus YGL167C, strain pmr1, active compounds read low 0.998 | locus YGL173C, strain kem1, active compounds read low 1.01 | locus YGL227W, strain vid30, active compounds read low 1.01 | locus YGL240W, strain doc1, active compounds read low 1.01 | locus YGL253W, strain hxk2, active compounds read low 0.99 | locus YGR229C, strain SMI1, active compounds read low 0.999 | locus YHR013C, strain ard1, active compounds read low 1.05 | locus YHR027C, strain rpn1, active compounds read low 0.994 | locus YHR030C, strain SLT2, active compounds read low 1.03 | locus YHR079C, strain IRE1, active compounds read low 1.03 | locus YHR142W, strain chs7, active compounds read low 0.995 | locus YJL092W, strain hpr5, active compounds read low 0.989 | locus YJL095W, strain BCK1 (second series), active compounds read low 1 | locus YJL095W, strain BCK1, active compounds read low 1.03 | locus YJL115W, strain asf1, active compounds read low 0.984 | locus YJL129C, strain trk1, active compounds read low 1 | locus YJL154C, strain vps35, active compounds read low 0.981 | locus YJL164C, strain tpk1, active compounds read low 0.988 | locus YJL166W, strain qcr8, active compounds read low 0.992 | locus YJL187C, strain SWE1, active compounds read low 0.999 | locus YJR066W, strain TOR1, active compounds read low 0.947 | locus YJR075W, strain HOC1, active compounds read low 1.01 | locus YKL160W, strain elf1, active compounds read low 0.958 | locus YKR026C, strain gcn3, active compounds read low 1 | locus YKR091W, strain srl3, active compounds read low 0.988 | locus YLL001W, strain dnm1, active compounds read low 0.999 | locus YLL026W, active compounds read low 0.98 | locus YLL041C, strain sdh2, active compounds read low 0.985 | locus YLR027C, strain aat2, active compounds read low 1 | locus YLR113W, strain HOG1, active compounds read low 1 | locus YLR221C, strain rsa3, active compounds read low 0.995 | locus YLR258W, strain gsy2, active compounds read low 0.983 | locus YLR262C, strain YPT6 (second series), active compounds read low 1.01 | locus YLR320W, strain mms22, active compounds read low 1 | locus YLR342W, strain FKS1, active compounds read low 1.01 | locus YLR357W, strain rsc2, active compounds read low 0.993 | locus YLR370C, strain arc18, active compounds read low 0.994 | locus YLR384C, strain iki3, active compounds read low 0.996 | locus YML120C, strain ndi1, active compounds read low 0.991 | locus YMR058W, strain fet3, active compounds read low 0.982 | locus YMR125W, strain sto1, active compounds read low 0.967 | locus YMR129W, active compounds read low 0.993 | locus YMR205C, strain PFK2, active compounds read low 0.991 | locus YMR231W, strain pep5, active compounds read low 1 | locus YNL071W, strain lat1, active compounds read low 1.01 | locus YNL128W, strain TEP1, active compounds read low 0.998 | [5] 0.999 | locus YNL183C, strain NPR1, active compounds read low 0.951 | [6] 0.992 | locus YNL209W, strain ssb2, active compounds read low 0.972 | [7] 1 | locus YNL248C, strain rpa49, active compounds read low 0.965 | locus YNL322C, strain KRE1 (second series), active compounds read low 0.993 | locus YNR049C, strain mso1, active compounds read low 1 | locus YOR001W, strain rrp6, active compounds read low 1 | locus YOR070C, strain gyp1, active compounds read low 0.992 | locus YOR080W, strain dia2, active compounds read low 1.01 | [8] 1 | locus YOR083W, strain WHI5, active compounds read low 0.965 | locus YOR106W, strain vam3, active compounds read low 0.981 | locus YOR231W, strain MKK1, active compounds read low 1.01 | locus YOR265W, strain rbl2, active compounds read low 0.996 | locus YOR270C, strain vph1, active compounds read low 0.992 | locus YOR290C, strain snf2, active compounds read low 0.986 | locus YPL051W, strain arl3, active compounds read low 0.972 | locus YPL078C, strain atp4, active compounds read low 0.995 | locus YPL106C, strain sse1, active compounds read low 0.957 | locus YPL240C, strain hsp82, active compounds read low 0.992 | locus YPL256C, strain CLN2, active compounds read low 0.997

Cc1[nH]c(=O)c(C#N)cc1-c1ccncc1
inactive: locus YAL013W, strain DEP1, active compounds read low 1.02 | [1] 1 | [2] 1.01 | [3] 1.04 | [4] 0.997 | locus YGR078C, strain PAC10, active compounds read low 1.01 | locus YMR263W, strain SAP30, active compounds read low 1.01 | locus YMR307W, strain GAS1, active compounds read low 1.01 | locus YNL153C, strain GIM3, active compounds read low 1.01 | [5] 1.01 | [6] 1.01 | [7] 1.01 | locus YNL322C, strain KRE1, active compounds read low 1.01 | [8] 1.01 | locus YPL241C, strain CIN2, active compounds read low 0.998
